Casp6 inh = caspase-6 (human) enzyme inhibition. AID 686996. purified caspase-6, Z-VEID-R110 cleavage fluorescence. inhibition, % at 12.5 µM. 0.53% of 350,000 active;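 active = mean inhibition across replicates at least about 35%, with every replicate also reaching that limit, limit read from the data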;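 note: 0% = median of neutral control wells and 100% = no fluorescence left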
SIRT5 inh = blocks human SIRT5 desuccinylation of peptide; 1.1% of 330,000 active; AID 652115; Purified SirT5, succinyl-peptide AMC, trypsin-coupled fluorescence; inhibition, % at 15 µM; in the data active = inhibition above about 15%
Target sequence (Q9NXA8 whole entry, looked up): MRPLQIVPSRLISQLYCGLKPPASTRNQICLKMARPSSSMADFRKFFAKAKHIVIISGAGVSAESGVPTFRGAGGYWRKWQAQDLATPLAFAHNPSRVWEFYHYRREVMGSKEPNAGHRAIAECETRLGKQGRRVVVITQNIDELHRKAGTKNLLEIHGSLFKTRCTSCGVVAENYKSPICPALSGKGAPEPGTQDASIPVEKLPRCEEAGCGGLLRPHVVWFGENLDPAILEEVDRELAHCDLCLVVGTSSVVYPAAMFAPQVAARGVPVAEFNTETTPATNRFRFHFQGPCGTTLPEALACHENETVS
SUMO HTRF inh = SUMOylation inhibition; 0.36% of 290,000 active; HTRF SUMOylation assay, SAE1/SAE2 + UBC9, in vitro; inhibition, % at 35 µM; P63279; in the data active = inhibition above about 50%, passing the limit was not always enough
NSD2 HMT inh = blocks human histone methyltransferase NSD2; O96028; AID 743445; NSD2 peptide methylation, AlphaScreen, 120 min; inhibition, % at 12.5 µM; 0.54% of 310,000 active; in the data active = inhibition above about 50%
An asterisk follows results filed as active; / = no result given; ! = a repeat was not active. Shown are actives, neighbours in structure and some others; about 1.6% of the full set was active somewhere.

SMILES	Casp6 inh	SIRT5 inh	SUMO HTRF inh	NSD2 HMT inh
COc1ccc(-c2ccc(C3[C@H]4CNC[C@@H]3N4C(=O)Nc3ccccc3F)cc2)cc1 (some centres not stated)	0	0	/	/
Cc1ccc(-c2cnc3c(c2)C(=O)N([C@@H](C)CO)C[C@H](C)[C@@H](CN(C)C(=O)c2cccnc2)O3)cc1	1	26*	/	/
Cc1cc2ccccc2c(=O)[nH]1	/	/	4	/
COc1ccc(C#Cc2ccc3c(c2)O[C@@H](CN(C)S(=O)(=O)c2ccccc2F)[C@H](C)CN([C@@H](C)CO)S3(=O)=O)cc1	/	4	/	/
O=C(COc1ccc(Cl)cc1Cl)Nc1ccc(C(=O)Nc2ccccc2C(=O)O)cc1	3	-2	59*	1
CC(C)NC(=O)N(C)C[C@@H]1OCc2cnnn2CCCC(=O)N([C@@H](C)CO)C[C@H]1C	-1	26*!	/	/
Cc1ccc(S(=O)(=O)Nc2ccccc2C(O)c2ccccc2)cc1 (configuration not stated)	0	-3	-13	-3
COC(=O)[C@@H](Cc1c[nH]c2ccccc12)NCc1ccc(B(O)O)cc1	3	0	/	/
CCCC#Cc1ccc2c(c1)O[C@H](CN(C)CC1CCOCC1)[C@H](C)CN([C@H](C)CO)S2(=O)=O	-1	8	/	/
Cc1ccc(S(=O)(=O)Nc2ccc3c(c2)C(=O)N([C@H](C)CO)C[C@H](C)[C@@H](CN(C)Cc2ccc(C(F)(F)F)cc2)OCCCC[C@H](C)O3)cc1	4	21*	/	/
N#Cc1c2ccc(OCC(N)=O)cc2n2ccccc12	3	1	62*	-1
O=C1c2ccccc2C(=O)N1CC1CCN(Cc2ccc(OCCO)cc2)CC1	2	1	/	/
COc1ccccc1-c1ccc2c(c1)O[C@@H](CN(C)Cc1ccc3c(c1)OCO3)[C@@H](C)CN([C@@H](C)CO)S2(=O)=O	-2	21*	/	/
C[C@@H]1CN([C@@H](C)CO)C(=O)CCCn2nncc2CO[C@H]1CN(C)S(=O)(=O)c1ccc2c(c1)OCCCO2	0	20*!	/	/
O=C(Nc1cccc(Br)c1)C1CCCC1	-2	2	/	0
CC=Cc1ccc2n(c1=O)C[C@H]1[C@H](CO)[C@@H](C(=O)NCCC)N(CC3CCCC3)[C@@H]21 (mixture of isomers)	4	11	/	/
CC(C)(C)c1ccc(C(=O)N/C(=C\c2ccco2)C(=O)O)cc1	15	4	11	4
Cc1ccccc1NC(=O)COC(=O)CCC(=O)c1cccs1	0	15*	/	-2
O=C(c1ccc(Br)c([N+](=O)[O-])c1)N1CCN(Cc2ccccc2)CC1	15	3	12	2
Nc1c(C(=O)Nc2ccccc2F)sc2nc(-c3ccco3)ccc12	/	/	57*	30
O=C(O)CCCCCNC(=O)/C=C/c1ccco1	8	-3	6	-3
Cn1c(SCCOc2ccccc2Cl)nnc1-c1ccncc1	35*	-3	18	-3
C[C@@H]1CN([C@@H](C)CO)C(=O)c2cc(NS(=O)(=O)c3cccs3)ccc2O[C@@H](C)CCCCO[C@@H]1CN(C)Cc1ccc(C(F)(F)F)cc1	-2	19*	/	/
O=C(CNc1cccc2ccccc12)N/N=C/c1ccc(C(=O)O)cc1	27	10	77*	2
CCC1=NN(C(=O)c2ccc(Cl)cc2)C(O)(c2ccc(C)cc2)C1 (configuration not stated)	48*	3	-2	2
SMILES	Casp6 inh	SIRT5 inh	SUMO HTRF inh	NSD2 HMT inh
COc1ccc(N2CCN(C(=O)CCNS(=O)(=O)c3ccc(C)cc3)CC2)cc1	36*	-6	-7	3
CN1CCCc2cc3c(C(F)(F)F)cc(=O)oc3nc21	/	/	62*	-11
COc1ccc(C(=O)C2CCN(C(=S)Nc3ccc(F)cc3)CC2)cc1	2	-2	11	/
CO[C@@H]1CN(C)C(=O)c2ccc(NC(C)=O)cc2OC[C@H](C)N(C(=O)CN2CCOCC2)C[C@H]1C	0	3	/	/
COc1ccc(NC(=O)Nc2ccc3c(c2)[C@H]2C[C@@H](CC(=O)N4CCCCC4)O[C@H](CO)[C@H]2O3)cc1	3	-8	/	/
N#CC1(NC(=O)CSc2nnc(COc3ccccc3F)n2N)CCCCC1	72*	-5	/	-2
COc1ccc(S(=O)(=O)N(C)C[C@H]2OCCCC[C@@H](C)Oc3ccc(NS(=O)(=O)c4ccc(Cl)cc4)cc3C(=O)N([C@@H](C)CO)C[C@H]2C)cc1	0	16*	/	/
Cc1ccc(NC(=O)COC(=O)CCC(=O)c2cccs2)c(C)c1	4	-3	2	1
Cc1ccc(-c2ccc3c(c2)O[C@H](CN(C)Cc2cccnc2)[C@H](C)CN([C@H](C)CO)S3(=O)=O)cc1	3	18*	/	/
O=C1CC(=Nc2ccc([N+](=O)[O-])cc2)NN1c1c(Cl)cc(Cl)cc1Cl	23	17*	/	9

Compound activity as filed in PubChem BioAssay.
